Out of some 420,000 compounds screened, about 50,000 (12%) were called active. Not shown: some 26% with an inconclusive outcome. The call rests on the fitted dose curve; in most records, active means well fitted inhibition curve with a large enough effect; inconclusive means small, poorly fitted or top-dose-only effect; inactive means flat fitted curve, though single readings scatter. Shown is part of a subset that was picked to be rich in actives.
Assay: qHTS for Inhibitors of human tyrosyl-DNA phosphodiesterase 1 (TDP1): qHTS in cells in presence of CPT; further: nearly all actives have a fitted effect of over 55% in size
Conditions: chicken DT40 Tdp1-/-;hTDP1 cells + 20 nM CPT, ATP luminescence, 48 h; series mostly up to 46.2 µM; activity change, negative = growth inhibition: at the top concentration
Summary of the method: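 Chicken DT40 Tdp1-/- cells complemented with human TDP1, 400 cells/well, exposed to compounds plus 20 nM camptothecin for at least 48 h at 37 C; viability read as ATP content by CellTiter-Glo luminescence.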
On the % scale 0 is the no-effect control and ±100 the full control effect; potency means the concentration at half of the fitted maximal effect.

Row | SMILES | activity change, negative = growth inhibition | Potency
1 | COc1ccc(N2C(=O)C(O)C2c2ccc(C)cc2)cc1 (stereo unspecified) | -18.6% (inactive) | –
2 | CCC(C)CN1C(=O)CN(S(C)(=O)=O)CC1(C)C(=O)Nc1ccc2c(c1)OCCO2 (stereo unspecified) | -11.4% (inactive) | –
3 | COc1cc(OC)c(N2CC(C(=O)Nc3cc(Cl)ccc3N3CCOCC3)CC2=O)cc1Cl (stereo unspecified) | – | 3.66 µM (active)
4 | C/C(CC(=O)Nc1ccc(N(C)C)cc1)=N\NC(=O)c1ccccc1F | -17.5% (inactive) | –
5 | O=C(Nc1nc2ccc([N+](=O)[O-])cc2s1)c1ccc(S(=O)(=O)N2CCCc3ccccc32)cc1 | – | 4.61 µM (active)
6 | O=C1NC[C@H](CCCCN2C[C@H](Cc3ccccc3)N(Cc3ccccc3)C(=O)C2=O)N(CCc2ccc(O)cc2)C1=O | 7.35% (inactive) | –
7 | CCCCCNC(=O)c1cccnc1SCC(=O)Nc1ccccc1OC | -16.8% (inactive) | –
8 | CCOC(=O)C1CCN(c2ncnc3c2oc2ccc(Br)cc23)CC1 | -22.5% (inactive) | –
9 | O=C(NCCCN1CCOCC1)c1cc(-c2cccc(O)c2)on1 | -24.8% (inactive) | –
10 | Cc1cc(C)cc(OCC(=O)Nc2nc(-c3ccc(F)cc3)ns2)c1 | -26.5% (inactive) | –
11 | COC(=O)c1cc2nc(-c3ccccc3)cc(C(F)(F)F)n2n1 | 6.15% (inactive) | –
12 | Cc1ccc2nc(/C(C#N)=C/c3ccc(-c4ccc(C(=O)OC(C)C)cc4)o3)[nH]c2c1 | – | 7.31 µM (active)
13 | CC(=O)NCCC(=O)Nc1nc(C)c(Cc2ccc3c(c2)OCO3)s1 | -1.58% (inactive) | –
14 | COc1cc(C(=O)N2CCOC23CCN(Cc2ccccc2)CC3)cc(OC)c1OC | -4.78% (inactive) | –
15 | Cc1ccc(/C=C/C(=O)OCC(=O)Nc2cccnc2Cl)cc1 | 5.25% (inactive) | –
16 | CCCC(C(=O)n1nc(C)cc1C)C(NS(=O)(=O)c1ccc(C)cc1)c1ccccc1 (stereo unspecified) | – | 16.4 µM (active)
17 | COC(=O)c1ccc(NCC(=O)c2ccccc2)cc1 | -1.26% (inactive) | –
18 | CCS(=O)(=O)NCCc1ccc(OC)c(OC)c1 | -7.71% (inactive) | –
19 | CCOc1ccc(NS(=O)(=O)c2ccc(C)c(C(N)=O)c2)cc1 | – | 20.6 µM (active)
20 | Cc1c(NC(=O)COC(=O)/C=C/c2cccc(F)c2)c(=O)n(-c2ccccc2)n1C | -21.7% (inactive) | –
21 | Cc1ccc(NC(=O)C(Cc2ccccc2)NS(=O)(=O)c2ccc3c(c2)oc(=O)n3C)cc1C (stereo unspecified) | 8.66% (inactive) | –
22 | O=C(COC(=O)c1cc2c(s1)CCCC2)NCc1ccccc1Cl | -21.5% (inactive) | –

Row | SMILES | activity change, negative = growth inhibition | Potency
23 | COCCN(C(=O)C(C)N1C(=O)c2ccccc2C1=O)c1c(N)n(CC(C)C)c(=O)[nH]c1=O (stereo unspecified) | -29.5% (inactive) | –
24 | CCCC(=O)Nc1nnc(-c2ccccc2)o1 | 0.251% (inactive) | –
25 | CC(C)Oc1ccc(CCc2n[nH]c(=S)n2Cc2ccccc2)cc1 | – | 25.9 µM (active)
26 | O=c1ccc2cc(S(=O)(=O)Nc3ccccc3F)ccc2o1 | -5.21% (inactive) | –
27 | c1ccc(NCc2cccc3ccccc23)nc1 | -7.92% (inactive) | –
28 | Cc1ccc(NC(=O)c2cc(-c3ccccc3O)n[nH]2)cc1C | -22% (inactive) | –
29 | O=C(NC1=CC(=O)c2ccccc2C1=O)c1ccccc1 | – | 0.651 µM (active)
30 | COc1ccc(C(=O)NCC(=O)N/N=C/c2ccc([N+](=O)[O-])o2)cc1OC | – | 2.31 µM (active)
31 | COc1cc(C(=O)Nc2ncccc2C)ccc1OCC(=O)N1CCOCC1 | -0.766% (inactive) | –
32 | CCOc1ccc(NC(=O)CSc2nncn2C)cc1 | – | inactive
33 | CCN(c1ccccc1)S(=O)(=O)c1cccc(C(=O)NCc2ccccc2CN2CCOCC2)c1 | – | 20.6 µM (active)
34 | Cc1ccc(NC(=O)C(=O)NCC(c2cccnc2)N2CCOCC2)cc1 (stereo unspecified) | -12.9% (inactive) | –
35 | Cc1cc(C)cc(N(CCC#N)C(=O)CN2C(=O)NC3(CCCC3)C2=O)c1 | -11.4% (inactive) | –
36 | CC(=O)Nc1ccc(-c2ccnc3c2CC(C(=O)NC(C)C)O3)cc1 (stereo unspecified) | -23.4% (inactive) | –
37 | C/C(CC(=O)Nc1cccc(F)c1)=N\NC(=O)C(=O)NC1CCCCC1 | -14.6% (inactive) | –
38 | Cc1cccc2c(=O)n3c(nc12)CCCCC3 | -29.8% (inactive) | –
39 | Cc1ccccc1-c1cc(C(=O)NCC2CC2)n(CC2CC(c3cccnc3)=NO2)n1 (stereo unspecified) | 0.873% (inactive) | –
40 | CCc1nnc(NC(=O)CSCc2cc(=O)n3cc(C)sc3n2)s1 | -17.7% (inactive) | –
41 | CC(NC(=O)COc1ccc(-c2ccccc2)cc1)C1CCCO1 (stereo unspecified) | – | 20.6 µM (active)
42 | COc1ccc(CCC(=O)NCCc2csc(-c3ccc(Cl)cc3)n2)cc1 | – | 23.1 µM (active)
43 | CC12CCC(C(=O)N3CCN(c4ncccn4)CC3)(c3nc4ccccc4nc31)C2(C)C (stereo unspecified) | -11.1% (inactive) | –
44 | O=C(COC(=O)CSc1ccccc1)Nc1ccc(F)cc1F | -4.02% (inactive) | –

Row | SMILES | activity change, negative = growth inhibition | Potency
45 | CCC(=O)c1ccc(OCC(=O)OCC(=O)N2CCc3ccccc3C2)cc1 | -2.43% (inactive) | –
46 | COc1ccc(NC(=O)Cn2ncn3c(cc4ccccc43)c2=O)c(OC)c1OC | 18.6% (inactive) | –
47 | Cc1ccc(C)c(NS(=O)(=O)c2c(C)[nH]c(C)c2C(=O)N2CCCCC2)c1 | -4.6% (inactive) | –
48 | O=C1CCC(C(=O)Nc2ccc(OC(F)F)cc2)N1 (stereo unspecified) | 2.42% (inactive) | –
49 | COc1ccc(CCNC(=O)CN2C(=O)CCSc3ccccc32)c(OC)c1 | 28.7% (inactive) | –
50 | CCOC(=O)c1cnc2nc(SCc3ccccc3Cl)[nH]n2c1=O | -4.22% (inactive) | –
51 | Cc1c(CCC(=O)N[C@@H](CC(C)C)C(=O)O)c(=O)oc2c(C)c3oc4c(c3cc12)CCCC4 | -3.78% (inactive) | –
52 | CCOCCCN(C)C1CCN(C(=O)c2oc3ccccc3c2NC(=O)Cc2cccc([N+](=O)[O-])c2)CC1 | -22.5% (inactive) | –
53 | CCOC(=O)N1CCN(S(=O)(=O)c2ccc3c(c2)C(C)C(=O)N3)CC1 (stereo unspecified) | 4.3% (inactive) | –
54 | COCCNc1nnc(SCC(=O)NNC(=O)c2ccco2)s1 | -0.281% (inactive) | –
55 | CN(Cc1ccccc1)c1ccc(/C=C/c2ccnc3ccccc23)cc1 | – | 12.6 µM (active)
56 | O=C(CC1SC(N2CCOCC2)=NC1=O)Nc1ccccc1F (stereo unspecified) | 5.5% (inactive) | –
57 | Cc1cc2ccccc2n1CCC(=O)O | 10.1% (inactive) | –
58 | COC(=O)C1=C(C(=O)OC)C2(OC1c1ccc(Br)cc1)C(=O)c1ccccc1C2=O (stereo unspecified) | -7.41% (inactive) | –
59 | CCCCn1c(N)c(N(CCOC)C(=O)c2cccc(S(=O)(=O)N3CCCCC3)c2)c(=O)[nH]c1=O | -2.83% (inactive) | –
60 | CCOc1ccc(C(=O)NC(=S)Nc2ccc(NC(=O)C(C)C)cc2)cc1[N+](=O)[O-] | -16.5% (inactive) | –
61 | COc1ccc(N2C(=O)C(Cc3ccccc3)NC2=S)cc1 (stereo unspecified) | 31.4% (inactive) | –
62 | COc1ccc2ncc3c(-c4ccc(C)c(C)c4)nn(CC(=O)NC4CCCC4)c3c2c1 | – | 5.17 µM (active)
63 | COC(=O)CSc1nc(C2CC2)nc2ccccc12 | -15.9% (inactive) | –
64 | Fc1ccc2[nH]c3c(N4CCSCC4)ncnc3c2c1 | – | 11.6 µM (active)
65 | COc1ccc(CCN(C(=O)COc2ccccc2)c2nc(-c3ccccc3)cs2)cc1OC | -26.3% (inactive) | –
66 | COc1cccc(NC(=O)COc2cccnc2[N+](=O)[O-])c1 | -22.7% (inactive) | –
